# Measured values as given in the supplement of paper PMC7366291.
# Counter-ions that a name gives are not always drawn. ± gives the standard deviation or the standard deviation of the averaged measurements.
# Tests used:
# Details in all cases: 25 µM; exposure: 24-48 hpf
# [1] = tested on: Danio rerio Tg(wt1b:EGFP) embryo, pronephros; experiment: glomerular separation, fold change vs DMSO control; higher = glomeruli further apart (abnormal)
# Outline: (§1)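 Features are reported as fold changes against the mean of same-day DMSO-treated embryos. Before that, values more than 2 SD away from the feature mean were excluded. The embryos, dechorionated Tg(wt1b:EGFP) zebrafish, had been exposed from 24 to 48 hpf at 28.5°C to 25 μM compound in 0.5% DMSO in HEPES-buffered E3 with 0.003% PTU, and distances and angles came from 16 manually set points on maximum projections of dorsal pronephros images in Fiji.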
# [2] = tested on: Danio rerio Tg(wt1b:EGFP) embryo, pronephros; experiment: glomerular width (mean of left and right), fold change vs DMSO control; higher = wider glomerulus
# Outline: as §1
# [3] = tested on: Danio rerio Tg(wt1b:EGFP) embryo, pronephros; experiment: fraction of imaged embryos annotated as normal kidney; higher = less nephrotoxic; extreme values may be limits of the assay
# Outline: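 The value given is the share of embryos in each treatment scored as having a normal kidney. To obtain it, dechorionated Tg(wt1b:EGFP) zebrafish embryos were treated from 24 to 48 hpf at 28.5°C with 25 μM compound in 0.5% DMSO, in 5 mM HEPES-buffered E3 with 0.003% PTU. Pronephroi were imaged by widefield fluorescence (470 nm, 10 z-slices), and every embryo was annotated by hand from maximum projections.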
# [4] = tested on: Danio rerio Tg(wt1b:EGFP) embryo, pronephros; experiment: pronephric angle neck segment to proximal convoluted tubule (mean of left and right), fold change vs DMSO control; higher = larger pronephric angle
# Outline: as §1
SMILES,glomerular separation [1],glomerular width [2],fraction of imaged embryos annotated as normal kidney [3],pronephric angle neck segment [4]
CNNCc1ccc(C(=O)NC(C)C)cc1 [Procarbazine hydrochloride],1.02 ± 0.24,0.973 ± 0.017,1,1.084 ± 0.0049
CCN(CC)CCNc1ccc(CO)c2sc3ccccc3c(=O)c12 [Hycanthone],1.12 ± 0.27,0.968 ± 0.052,0.833,0.977 ± 0.059
CNCC(O)c1ccc(O)c(O)c1 (configuration not stated) [Racepinephrine hydrochloride],0.935 ± 0.21,0.946 ± 0.011,0.667,0.998 ± 0.035
CCCCC1C(=O)N(c2ccccc2)N(c2ccccc2)C1=O [Phenylbutazone],5.01 ± 1.6,0.552 ± 0.0084,0,1.67 ± 0.032
COc1cc(N)c(Cl)cc1C(=O)NC1CCN(CCCOc2ccc(F)cc2)CC1OC (configuration not stated) [Cisapride],1.09 ± 0.39,1.066 ± 0.0076,0.583,0.992 ± 0.071
CC(=O)[C@H]1CC[C@H]2[C@@H]3C=CC4=CC(=O)CC[C@@]4(C)[C@@H]3CC[C@]12C [Dydrogesterone],1.29 ± 0.6,1.04 ± 0.02,0.833,0.973 ± 0.012
Cc1cc(C(C)(C)C)cc(C)c1CC1=NCCN1 [Xylometazoline hydrochloride],1.11 ± 0.42,0.948 ± 0.05,1,1 ± 0.012
O=C(O)c1cccnc1 [Niacin],0.706 ± 0.25,1.04 ± 0.063,0.917,0.992 ± 0.032
CCC(NC(C)C)C(O)c1ccc(O)c(O)c1 (configuration not stated) [Isoetharine mesylate salt],1.01 ± 0.56,1.074 ± 0.0074,0.75,1.01 ± 0.032
CNC(=C[N+](=O)[O-])NCCSCc1csc(CN(C)C)n1 [Nizatidine],0.966 ± 0.41,0.9023 ± 0.0037,0.917,1.01 ± 0.043
CCc1c2c(nc3ccc(OC(=O)N4CCC(N5CCCCC5)CC4)cc13)-c1cc3c(c(=O)n1C2)COC(=O)[C@]3(O)CC [Irinotecan hydrochloride trihydrate],1.09 ± 0.45,1.02 ± 0.022,0.667,1.02 ± 0.028
Cc1ccc(C)c(OCCCC(C)(C)C(=O)O)c1 [Gemfibrozil],5.88 ± 2.2,0.602 ± 0.06,0,1.73 ± 0.11
Cc1cc(C(C)(C)C)c(O)c(C)c1CC1=NCCN1 [Oxymetazoline hydrochloride],1.08 ± 0.39,1.03 ± 0.078,0.833,0.976 ± 0.042
CN1CCC(=C2c3ccccc3CC(=O)c3sccc32)CC1 [Ketotifen fumarate],0.991 ± 0.29,1.06 ± 0.027,0.833,0.948 ± 0.013
O=c1[nH]c(=O)n([C@H]2C[C@H](O)[C@@H](CO)O2)cc1I [Idoxuridine],1.12 ± 0.42,1.05 ± 0.017,0.667,1.05 ± 0.073
CC(C)NC[C@H](O)COc1ccc(CC(N)=O)cc1 [(S)-(-)-Atenolol],0.84 ± 0.24,0.918 ± 0.067,0.5,0.959 ± 0.08
CN(C)CCOC(C)(c1ccccc1)c1ccccn1 (configuration not stated) [Doxylamine succinate],1.15 ± 0.53,0.9589 ± 0.009,0.818,1.01 ± 0.065
C#CCN[C@@H]1CCc2ccccc21 [Rasagiline],1.13 ± 0.38,0.994 ± 0.012,0.667,0.972 ± 0.021
CC(C)(C)NC[C@H](O)COc1nsnc1N1CCOCC1 [Timolol maleate salt],0.812 ± 0.37,0.9995 ± 0.0057,0.833,0.9989 ± 0.0023
O=C1OC(CN2CCOCC2)CN1/N=C/c1ccc([N+](=O)[O-])o1 (configuration not stated) [Furaltadone hydrochloride],0.859 ± 0.33,1.1 ± 0.021,0.75,0.995 ± 0.015
CN1CCC(=C2c3ccccc3Sc3ccccc32)CC1 [Pimethixene maleate],1.32 ± 0.41,1.01 ± 0.021,0.917,1.062 ± 0.0083
Nc1nc(NC2CC2)c2ncn([C@H]3C=C[C@@H](CO)C3)c2n1 [Abacavir Sulfate],0.958 ± 0.35,1.05 ± 0.052,0.9,1.04 ± 0.034
Cc1cccc(C)c1NC(=O)C(C)N (configuration not stated) [Tocainide hydrochloride],1.08 ± 0.37,0.975 ± 0.0083,1,0.941 ± 0.048
NC(=O)NC1NC(=O)NC1=O (configuration not stated) [Allantoin],0.881 ± 0.25,0.9104 ± 0.001,0.917,0.981 ± 0.024
CCc1nc(N)nc(N)c1-c1ccc(Cl)cc1 [Pyrimethamine],0.78 ± 0.26,1.15 ± 0.041,0.75,0.974 ± 0.018
CCCCC[C@H](O)/C=C/[C@@H]1[C@@H](C/C=C\CCCC(=O)O)[C@@H](O)C[C@H]1O [Dinoprost trometamol],0.881 ± 0.18,1.01 ± 0.064,0.833,0.975 ± 0.043
CC(=O)O[C@]1(C(C)=O)CC[C@H]2[C@@H]3C=C(Cl)C4=CC(=O)[C@@H]5C[C@@H]5[C@]4(C)[C@H]3CC[C@@]21C [Cyproterone acetate],1.2 ± 0.46,0.931 ± 0.028,0.917,0.977 ± 0.017
NCCCC[C@H](N[C@@H](CCc1ccccc1)C(=O)O)C(=O)N1CCC[C@H]1C(=O)O [Lisinopril],1.16 ± 0.32,0.998 ± 0.058,0.833,1.02 ± 0.032
